# System: MARK2
# 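Further: kd values determined as follow-up on hits from a single-replicate KINOMEscan panel screen.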
row,Structure (SMILES),Kd [nM]
1,CCn1c(-c2ccncc2)nc2cnccc21 [SB-735216],> 10000
2,O=c1cc(N2CCOCC2)nc2n(Cc3cccc(Cl)c3)ccn12 [GSK2296823],> 10000
3,Cl.Cn1ccc(-c2cccc(Nc3ccnc4cc(-c5nccs5)ccc34)c2)n1 [GW525701],> 10000

# System: T1, MEK5
# T1 construct: gene MAP2K5
row,Structure (SMILES),Kd [nM]
1,CC(=O)Nc1n[nH]c2ncc(-c3ccccc3)cc12 [SB-548492],290
2,O=C(CCO)NCCn1ccc2ncnc(Nc3ccc(Oc4cccc(C(F)(F)F)c4)c(Cl)c3)c21,15
3,COc1cc2ncnc(Nc3ccc(OCc4ccccc4Br)c(Cl)c3)c2cc1OC.Cl [GI261590],98
4,COc1ccc(-c2oc3ncnc(N)c3c2-c2ccc(OC)cc2)cc1 [SB-589132],3000
5,Cl.c1ccc(Cn2ncc3cc(Nc4ncnc5ccccc45)ccc32)cc1 [GW273749],90
6,Cn1ccc2ncnc(Nc3ccc(Oc4cccc(Cl)c4)c(Cl)c3)c21,25
7,CCc1nc(-c2cccc(N(C)S(=O)(=O)c3ccccc3)c2)c(-c2ccnc(Nc3ccc(N4CCN(C(C)=O)CC4)nc3)n2)s1 [GSK1645895],7
8,Cl.c1ccc(Cn2ccc3cc(Nc4ncnc5ccccc45)ccc32)cc1 [GW275568],770
9,CS(=O)(=O)CCNCc1ccc(-c2ccc3ncnc(Nc4ccc(OCc5ccccc5)c(Cl)c4)c3c2)o1.Cl [GW574783],1000
10,OCCOCCn1ccc2ncnc(Nc3ccc(Oc4cccc(Cl)c4)c(Cl)c3)c21,200
11,Oc1ccc2ncnc(Nc3ccc(OCc4ccccc4)cc3)c2c1 [GI262866],82
12,COc1cc2c(Nc3cccc(NC(=O)c4ccccc4)c3)ncnc2cc1OCCCN1CCOCC1 [GSK223810],940
13,O=C(Nc1n[nH]c2nc(-c3ccco3)c(Br)cc12)c1ccc(CN2CCCC2)cc1.O=C(O)[C@H](O)[C@@H](O)C(=O)O [SB-742352],550
14,Cl.Cn1ccc(-c2cccc(Nc3ccnc4cc(-c5nccs5)ccc34)c2)n1 [GW525701],960
